Screening results from PubChem.
The list is not random: actives were taken first. Their share in the collection is about 3.3%.
SARS PLpro yeast – inhibitors of SARS-CoV papain-like protease in yeast. S. cerevisiae expressing SARS-CoV PLpro, growth rescue. Potency, µM (top dose mostly 32.9 µM), hits mostly activators. 330,000 compounds, 0.19% hits; calls by dose curve; also: nearly all actives have a fitted effect of over 55% in size
AmpC inh detg – inhibitors of E. coli AmpC beta-lactamase with detergent; P00811; AmpC hydrolysis of nitrocefin, absorbance 480 nm, 0.01% Triton; Potency, µM (highest dose often 114 µM), hits mostly inhibitors; 370,000 compounds, 0.041% hits; AID 485294; also: nearly all actives have a fitted effect of over 25% in size
Target sequence (P00811 whole entry, looked up): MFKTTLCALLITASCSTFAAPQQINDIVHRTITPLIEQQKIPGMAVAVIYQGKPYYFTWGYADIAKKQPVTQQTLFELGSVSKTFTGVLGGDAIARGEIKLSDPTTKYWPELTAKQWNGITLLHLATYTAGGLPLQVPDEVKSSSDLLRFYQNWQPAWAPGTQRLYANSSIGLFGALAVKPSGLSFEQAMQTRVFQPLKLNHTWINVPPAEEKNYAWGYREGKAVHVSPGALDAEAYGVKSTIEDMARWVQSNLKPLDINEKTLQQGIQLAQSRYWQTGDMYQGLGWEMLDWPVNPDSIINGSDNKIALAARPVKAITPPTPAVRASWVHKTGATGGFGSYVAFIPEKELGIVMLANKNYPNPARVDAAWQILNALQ
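AmpC (5.3 nM in the dispensed reagent) in 20 mM phosphate pH 7.0 with 0.01% (detergent screen) or 0.0001% Triton X-100 was preincubated with compounds for 15 min at room temperature. Nitrocefin was then added from an 800 uM solution, and hydrolysis was followed at 480 nm.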
Sm TGR inh – blocks Schistosoma mansoni thioredoxin glutathione reductase; Q962Y6; purified TGR, DTNB reduction, TNB absorbance 405 nm; Potency, µM (series often up to 114 µM), usual class: inhibitors; 360,000 compounds, 3% hits; also: nearly all actives have a fitted effect of over 60% in size
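TGR 20 nM + NADPH 100 uM (dispensed conc.), cpd preinc 15 min RT; start with NADPH (500 uM addition) then DTNB (15 mM addition). Kinetic TNB absorbance, 405 nm filter. Four-parameter Hill fit across titration.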
RE007 growth inh – less growth of the S. pombe RE007 Vpr strain | S. pombe RE007 Vpr strain, BacTiter-Glo ATP luminescence, 24 h | Potency, µM (highest dose often 92.2 µM), hits mostly inhibitors | 360,000 compounds, 0.21% hits; active = well fitted falling curve with a large enough effect; inconclusive = small, poorly fitted or top-dose-only effect; inactive = no such curve, though single readings can be large or run the other way; also: nearly all actives have a fitted effect of over 50% in size
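Fission yeast strain RE007, carrying one chromosomally integrated HIV-1 vpr copy, was seeded at OD 0.01 in PMG+AL medium with 23 nL pinned compound. After 24 h at 30 °C and 99% humidity, viability was read by BacTiter-Glo luminescence.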
Tb PYK inh – T. brucei pyruvate kinase inhibition | Q57TT1 | TbPYK enzyme, Kinase-Glo Plus ATP luminescence, 45 min | Potency, µM (top dose mostly 76.8 µM), most hits filed as inhibitors | 410,000 compounds, 0.12% hits | AID 624173; also: nearly all actives have a fitted effect of over 50% in size
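Luminescence from Kinase-Glo Plus, added after a 45-minute room-temperature reaction, served as the end-point read-out. The enzyme and substrate were preincubated with compound before ADP (130 uM final) initiated turnover. Concentration-effect curves came from normalized qHTS data.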
AmpC no deterg – inhibitors of E. coli AmpC beta-lactamase without detergent | Potency, µM (titrated, usually from 57.1 µM), hits mostly inhibitors | AmpC nitrocefin hydrolysis, absorbance 480 nm, 0.0001% Triton | P00811 | 330,000 compounds, 0.52% hits; also: nearly all actives have a fitted effect of over 20% in size
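20 mM phosphate pH 7.0 + 0.01% (detergent screen) or 0.0001% Triton X-100; 5.3 nM AmpC reagent; cpd preinc 15 min RT; nitrocefin (800 uM stock) to start; A480 q20 s × 4 min; Activity was normalised to no-enzyme and no-compound control wells.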
Numbers stand for hits; . = inactive; ? = inconclusive; / = no result given; ! = a repeat was not active; [ ] = remark or other dose. Unless noted, calls follow the shape of the dose curve; as a rule, active = well fitted curve in the direction sought with a large enough effect; inconclusive = small, poorly fitted or top-dose-only effect, or another doubt; inactive = no such curve, though single readings can be large; an effect the other way counts as inactive or inconclusive.

SMILES | SARS PLpro yeast | AmpC inh detg | Sm TGR inh | RE007 growth inh | Tb PYK inh | AmpC no deterg
O=C(NC(=S)Nc1cc(C(F)(F)F)ccc1N1CCOCC1)c1ccco1 | . | . | 11µM | . | . | .
C#CCOCCOCCOCCNc1nc(N2CCN(C(=O)[C@H]([C@@H](C)CC)n3cc([C@@H](N)CO)nn3)CC2)nc(N2CCN(C(=O)[C@H]([C@@H](C)CC)n3cc([C@@H](N)CO)nn3)CC2)n1 | . | . | . | / | / | .
COc1ccc2c(c1)CCc1c(C(=O)Nc3c(C)nn(Cc4ccccc4C)c3C)noc1-2 | / | . | . | / | . | /
O=C(Nc1ccccc1C(F)(F)F)C(O)(c1ccccc1)C1CCCCC1 (stereo not given) | . | . | 4µM | . | . | .
CCCC1=[N+](CC(C)=O)CCn2c(C)ccc21 | . | . | 28µM | . | . | .
O=C(CCCCCCCCC#CI)Oc1ccccc1 | / | / | / | / | . | /
N#CC1=C(SCC(=O)Nc2ccccc2)NC(=O)CC1c1ccco1 (stereo not given) | / | / | / | . | . | /
COc1ccc(CNC(=O)CCS(=O)(=O)c2cc3c4c(c2)CCN4C(=O)CC3)cc1OC | / | . | . | / | . | /
Cc1ccc(C)c(NC(=O)CSc2nc3nc(-c4cccs4)cc(C(F)(F)F)c3c(=O)[nH]2)c1 | . | . | . | . | . | 3.55µM
COc1cc(/C=C2\N=C(C)OC2=O)cc(OC)c1OC | . | . | 18µM | . | . | .
Cc1nc2sccn2c(=O)c1S(=O)(=O)NCc1ccc(F)cc1 | / | . | . | / | . | /
Cc1ccc2c(c1)c1c(c(=O)n(Cc3ccccc3)c(=O)n1CC(=O)Nc1ccccc1F)n2C | / | . | . | / | . | /
CC(C)c1ccc(NC(=O)C2CCCN(S(=O)(=O)c3ccc4[nH]c(=O)ccc4c3)C2)cc1 (stereo not given) | / | . | . | / | . | /
CN(Cc1ccco1)C(=O)c1ccc(S(=O)(=O)N2CCCCCC2)cc1 | . | . | . | . | . | .
CCc1ccc(S(=O)(=O)c2cn(C)c3cc(N4CCC(C)CC4)c(F)cc3c2=O)cc1 | / | . | . | / | . | /
C/C(CS(=O)(=O)c1ccccc1)=N\O | . | . | / | . | . | .
O=C(CSc1nccn1-c1ccc(Cl)cc1)Nc1cccc2ccccc12 | / | . | . | / | . | /
COc1ccc(CC(=O)Nc2c3c(nn2C(C)(C)C)CS(=O)(=O)C3)cc1OC | . | . | 35.5µM | . | . | .
NS(=O)(=O)c1ccc(N2N=C(c3ccc(Br)cc3)CC2c2ccc(F)cc2)cc1 (stereo not given) | . | . | . | . | . | 5.6µM
CCOc1ccc(C=NNc2ccc(S(=O)(=O)Nc3ccccc3C(=O)O)cc2[N+](=O)[O-])cc1 | . | / | / | . | . | 28µM
COc1ccc(C2CC(c3cccs3)=NN2C(=O)CCl)cc1OC (stereo not given) | . | ? | 4.5µM | . | . | .
O=C(O)CCC(=O)Nc1cccc(-c2nnc(-c3ccccc3)o2)c1 | . | . | 25µM | . | . | .
Cc1ccc(S(=O)c2snnc2C)cc1 (stereo not given) | . | ? | . | . | . | .
C=CCN1CCc2cccc3c2[C@H]1Cc1ccc(O)c(O)c1-3 | . | . | 1.58µM | ? | ? | .
O=C(CCl)Nc1ccc(N=Nc2ccccc2)cc1 | . | . | 39.8µM | ? | . | .
SMILES | SARS PLpro yeast | AmpC inh detg | Sm TGR inh | RE007 growth inh | Tb PYK inh | AmpC no deterg
CCN1C(=O)CC(c2ccco2)Sc2ccccc21 (stereo not given) | . | . | 25µM | . | . | .
CCOC(=O)CCS(=O)(=O)c1nc(-c2ccccc2)cc(C(F)(F)F)n1 | . | . | 28µM | . | . | .
CCCSCCCNC(=O)CN1C(=O)COc2ccc(S(=O)(=O)N3CCCCCC3)cc21 | / | . | . | / | . | /
OCC1(O)OC[C@@H](O)[C@H](O)[C@@H]1O (stereo not given in full) | / | / | / | / | . | /
O=C(CSc1oc(-c2ccco2)nc1S(=O)(=O)c1ccccc1)NCC1CCCO1 (stereo not given) | . | . | 16µM | . | . | .
COc1ccccc1-c1nc(SCC(=O)NCc2ccccc2)c2c(=O)n(C)c(=O)n(C)c2n1 | / | . | . | / | . | /
O=[N+]([O-])c1cc([N+](=O)[O-])c2cccnc2c1Oc1ccccc1O | . | . | 0.282µM | . | . | .
CCC1CCC(C(=O)NNC(=O)c2cc(-c3ccco3)[nH]n2)CC1 (stereo not given) | . | . | 22µM | . | . | .
C/C=C(\CS(=O)(=O)c1ccccc1)S(=O)(=O)c1ccccc1 | . | . | 35µM | . | . | .
CCOC(=O)c1c(C)[nH]c(C)c1S(=O)(=O)N1CCC(C(=O)Nc2cc(Cl)ccc2OC)CC1 | / | . | . | / | . | /
COc1ccc(C(=O)N2CCCC(CO)(Cc3ccccc3C)C2)o1 (stereo not given) | . | . | 45µM | . | . | .
CC(=O)c1ccc(NC(=O)C2CCN(c3nnc(C)c4c(C)n(-c5ccccc5)nc34)CC2)cc1 | / | . | . | / | .[15.4 µM] | /
COc1ccc(-n2ncc(C(=O)NCCc3ccsc3)c2C2CCN(C(=O)OC(C)(C)C)CC2)cc1 | / | . | . | / | .[15.4 µM] | /
O=C(Nc1ccc(Cl)cc1)[C@@H]1[C@@H]2C(=O)N(c3cccc(F)c3)C(=O)[C@@H]2[C@H]2C=CC=NN21 | . | . | 22µM | . | . | .
O=C(c1ccc(F)cc1)[C@@H]1[C@@H](C(=O)c2ccccc2)[C@@]2(C(=O)Nc3ccccc32)[C@H]2c3ccccc3C=CN12 | . | . | 45µM | / | / | .
CCCCNC(=O)C1CCN(S(=O)(=O)c2cc(Br)cc3c2N(C(=O)CC)CC3)CC1 | / | . | . | / | . | /
COc1ccc(CNC(=O)CS(=O)(=O)c2cccc3nsnc23)cc1 | / | . | . | / | . | /
c1ccc(-c2cc(-c3nn4c(-c5ccco5)nnc4s3)c3ccccc3n2)cc1 | . | ? | 20µM | . | . | .
CCC1CCCCN1CCCNC(=O)c1ccc2c(c1)sc1nc(-c3ccc(F)cc3)cn12 (stereo not given) | / | . | . | / | . | /
O=c1c(-c2ccc(Br)cc2)[n+]([O-])c2ccccc2n1OCc1ccccc1 | . | . | . | . | . | .
O=C1N(Cc2cccnc2)C[C@@H]2C[C@@H](c3ccc4nonc4c3)N3CCC[C@@]123 | . | . | 28µM | . | . | .
Cc1cc2c(cc1S(=O)(=O)NCc1ccc(F)cc1)OCCN2C | / | . | . | / | . | /
O=C(O)c1ccc(-n2[nH]c3c(c2=O)CCCC3)cc1 | . | . | 35.5µM | . | ? | .
CC1=C(C(=O)OCC2CCCCC2)C(c2ccc(Cl)cc2Cl)CC(=O)N1 (stereo not given) | / | . | . | / | . | /
CCOc1ccccc1C(=O)Nc1cc(-c2ccc(C)cc2)no1 | / | . | . | / | . | /
COc1cccc(NS(=O)(=O)c2ccc3[nH]cc(C(=O)NCCc4ccccc4)c(=O)c3c2)c1 | / | . | . | / | . | /
CN1c2ccccc2C(C)(C)[C@]12C=Cc1cc(O)ccc1O2 | . | . | . | . | . | .
CCOc1ccc(NC(=O)c2cnc3sc(N4CCOCC4)nn3c2=O)cc1 | / | . | . | / | . | /
